Compound activity deposited in PubChem by National Center for Advancing Translational Sciences (NCATS).
TGFb SMAD3 inh: blocks TGF-b signaling. HepG2 CAGA-GFP TGF-b/SMAD3 reporter, GFP fluorescence, 18 h; TGF-beta stimulated, 500 pg/mL final. Potency, µM (doses to about 46.1 µM), for the others: at the highest dose activity, negative = inhibition, hits mostly inhibitors. actives 1.2% (n = 410,000). AID 588855; further: on the % scale 0 is the no-effect control and ±100 the full control effect; nearly all actives have a fitted effect of over 65% in size
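Read-out: total well GFP (ex488/em500-530) summed from mean per-cell fluorescence. Cells: HEPG2 CAGA-GFP, 1% FBS DMEM, 18 h at 37 degrees C with 500 pg/mL final TGF-beta. Unstimulated wells served as the full-inhibition control; stimulated DMSO wells = 0%.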
RORgamma inh: inhibitors of mouse ROR gamma transcriptional activity; AID 2551; P51450; actives 5.4% (n = 310,000); Potency, µM (doses to about 53.6 µM), for inactives: at the top dose activity change, negative = inhibition, most hits filed as inhibitors; Drosophila S2 Gal4-RORgamma UAS-luciferase reporter, 20 h; further: on the % scale 0 is the no-effect control and ±100 the full control effect; nearly all actives have a fitted effect of over 60% in size
Target sequence (P51450 whole entry, looked up, the tested form may be a part): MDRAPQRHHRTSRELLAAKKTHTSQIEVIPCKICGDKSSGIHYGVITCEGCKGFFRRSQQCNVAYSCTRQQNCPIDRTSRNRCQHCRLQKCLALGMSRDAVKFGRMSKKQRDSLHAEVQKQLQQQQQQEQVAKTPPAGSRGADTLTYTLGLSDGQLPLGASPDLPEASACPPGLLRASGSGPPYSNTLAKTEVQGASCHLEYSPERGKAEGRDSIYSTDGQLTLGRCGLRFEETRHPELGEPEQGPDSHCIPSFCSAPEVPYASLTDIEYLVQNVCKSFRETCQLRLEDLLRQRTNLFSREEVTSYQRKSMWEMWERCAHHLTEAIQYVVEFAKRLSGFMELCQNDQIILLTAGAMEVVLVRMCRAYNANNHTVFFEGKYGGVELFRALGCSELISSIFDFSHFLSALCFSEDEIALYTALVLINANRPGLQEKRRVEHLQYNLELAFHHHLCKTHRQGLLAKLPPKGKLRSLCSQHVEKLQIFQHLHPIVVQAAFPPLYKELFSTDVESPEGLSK
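Drosophila S2 cells stably expressing Gal4-DBD/mouse RORγ fusion under metallothionein promoter plus UAS-luciferase; compound 1 h, then 700 uM CuSO4 induction for 20 h at ambient temperature; inhibition read as reduced luminescence.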
S2 tox: reduces viability in counter-screen for ATXN expression inhibitors; Potency, µM (highest dose often 56.7 µM), hits mostly cytotoxic; S2 cells (HEK-293 line with an ATXN2-luciferase reporter) viability, CellTiter-Fluor protease fluorescence, 24 h; actives 0.49% (n = 400,000); further: nearly all actives have a fitted effect of over 40% in size
HepG2 tox-1: HepG2 cytotoxicity, counter-screen for TGF-b inhibitors. Potency, µM (top dose mostly 46.1 µM), inactives show top-dose activity change, negative = cytotoxicity, most hits filed as cytotoxic. AID 588856. HepG2 CAGA-GFP viability, ATP luminescence, 18 h. actives 0.76% (n = 410,000)
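CellTiter-Glo luminescence gave cytotoxicity after 18 hours at 37 degrees C. The cells were HepG2 CAGA-GFP in 1% FBS DMEM, stimulated with 500 pg/mL TGF-beta after compound addition. %Activity was normalised to no-cell wells (complete cell-killing) and DMSO (no toxicity), and curves were fitted and classified.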
Gal4-VP16 FLuc: Gal4-VP16 reporter inhibition counter-screen; Drosophila S2 Gal4-VP16 UAS-luciferase, luminescence, 20 h; Potency, µM (doses to about 53.6 µM), without a hit: at the top dose activity, negative = inhibition, actives largely listed as inhibitors; actives 3.5% (n = 310,000); AID 2546;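 further: Gal4-VP16 expression switched on by copper sulfate through the metallothionein promoter; on the % scale 0 is the no-effect control and ±100 the full control effect; nearly all actives have a fitted effect of over 50% in size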
ATXN2 expr inh: ATXN2 expression inhibition; HEK-293 ATXN2-luciferase reporter, luminescence, 24 h; Potency, µM (highest dose often 57 µM), inactives show top-dose activity change, negative = inhibition, hits mostly inhibitors; actives 0.72% (n = 360,000); further: on the % scale 0 is the no-effect control and ±100 the full control effect; nearly all actives have a fitted effect of over 55% in size
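qHTS (up to 57 uM final) was run with 24 h compound exposure of reporter cells at 37 °C. Each well was multiplexed: SteadyGlo luminescence measured ATXN2-luciferase expression after a fluorogenic Gly-Phe-AFC viability readout (25 uM final).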
TGFb CAGA inh: confirmation of TGF-b signaling inhibitors in HepG2 reporter cells; shares compounds with TGFb SMAD3 inh; Potency, µM (titrated, usually from 46.1 µM), inactives show top-dose activity, negative = inhibition, usual class: inhibitors; AID 720534; actives 63% (n = 1,600); HepG2 CAGA-GFP TGF-b reporter, GFP fluorescence, 18 h; cells stimulated with TGF-beta, 500 pg/mL; further: on the % scale 0 is the no-effect control and ±100 the full control effect; nearly all actives have a fitted effect of over 65% in size
HepG2 tox-2: toxic to HepG2 cells in TGF-b counterscreen. actives 27% (n = 1,600). HepG2 CAGA-GFP viability, ATP luminescence, 18 h; cells stimulated with TGF-beta, 500 pg/mL. shares compounds with TGFb SMAD3 inh. AID 720535. Potency, µM (series often up to 46.1 µM), for inactives: at the top dose activity, negative = cytotoxicity, actives largely listed as inhibitors; further: on the % scale 0 is the no-effect control and ±100 the full control effect; nearly all actives have a fitted effect of over 70% in size
TGFb CCL64 inh: orthogonal confirmation of TGF-b inhibitors in CCL64 cells. CCL64 CAGA-GFP reporter, TGF-b stimulated, GFP fluorescence, 18 h. shares compounds with TGFb SMAD3 inh. actives 41% (n = 1,600). Potency, µM (series often up to 46.1 µM), for the others: top-dose activity, negative = inhibition, actives largely listed as inhibitors; further: nearly all actives have a fitted effect of over 65% in size
COP TGFb inh: validation of TGF-b inhibitors in HepG2 COP promoter reporter. shares compounds with TGFb SMAD3 inh. Potency, µM (doses to about 46.1 µM), without a hit: at the highest dose activity, negative = inhibition, most hits filed as inhibitors. actives 3% (n = 1,600). HepG2 COP-GFP TGF-b reporter, GFP fluorescence, 18 h; cells stimulated by added recombinant TGF-beta; further: nearly all actives have a fitted effect of over 70% in size
The depositor's hits bear a star; i = inactive; ? = inconclusive; / = no result given; [ ] = another dose, or the depositor's remark. The list is not random: actives were taken first. Their share in the collection is about 6.3%. The call rests on the fitted dose curve; in most records, active means well fitted curve in the direction sought with a large enough effect; inconclusive means small, poorly fitted or top-dose-only effect, or another doubt; inactive means no such curve, though single readings can be large; an effect the other way counts as inactive or inconclusive. Potency means the concentration at half of the fitted maximal effect.

SMILES	TGFb SMAD3 inh	RORgamma inh	S2 tox	HepG2 tox-1	Gal4-VP16 FLuc	ATXN2 expr inh	TGFb CAGA inh	HepG2 tox-2	TGFb CCL64 inh	COP TGFb inh
Oc1cccc(Nc2ncnc3sc4c(c23)CCCC4)c1	?	/	i	-14.3%	/	-3.2%	/	/	/	/
CC(=O)[C@H]1CC[C@H]2C3CC[C@H]4C[C@](C)(O)CC[C@]4(C)C3CC[C@]12C (stereo partly drawn)	/	2.3%	/	/	0.0%	/	/	/	/	/
CCCCN=C[C@]12CCC(O)CC1(O)CCC1[C@@H]2CC[C@]2(C)[C@H](C3C=CC(=O)O3)CCC12O (stereo partly drawn)	3.55µM*	-6.2%	i	-67.6%	-2.8%	?	?	1.16µM*	1.46µM*	41.4%
C[C@]12CCC3C(C=CC4=CC(=O)CC[C@]43C)C1CC[C@]2(O)CCC(=O)O (stereo partly drawn)	/	32.3%	/	/	?	/	/	/	/	/
O=C1NC2C(O)C(O)C(O)C(O)C2c2cc3c(c(O)c21)OCO3 (stereo not drawn)	0.126µM*	/	?	3.5%	/	0.0%	0.0651µM*	?	0.184µM*	0.3%
COC(=O)C1=C(c2ccc(F)cc2OCc2ccccc2)C[C@@H]2CC[C@H]1N2C(=O)NCc1ccccc1	?	/	?	-20.7%	/	?	/	/	/	/
COc1cccc(NC(=O)C2CCN(S(=O)(=O)c3cc(-c4noc(C)n4)ccc3C)CC2)c1	?	/	i	-23.0%	/	-25.8%	/	/	/	/
COc1cc2c(c(OC)c1OC)-c1ccc(O)cc1C(NC(C)=O)CC2 (stereo not drawn)	-2.1%	/	i	1.4%	/	4.1%	/	/	/	/
O=c1c2ccccc2nc(/C=C/c2ccc([N+](=O)[O-])o2)n1-c1ccc(O)cc1	2.82µM*	-44.4%	10µM*	-62.9%	-18.0%	12.6µM*	?	5.8µM*	2.31µM*	21.7%
O=C(CCN1CC2CCC(CC2)C1)c1cccs1	12.6µM*	/	?	-25.0%	/	-1.8%	2.59µM*	20.6µM*	2.91µM*	?
CC12CCC3C(CCC4(O)CC(O)CCC34C=NO)C1(O)CCC2C1=COC(=O)C1 (stereo not drawn)	1µM*	/	?	-42.5%	/	?	11.6µM*	1.03µM*	0.291µM*	57.2%
Cc1c(C=O)c2ccccc2n1Cc1ccc(F)cc1	5.62µM*	9.4%	i	-30.7%	2.0%	-10.5%	1.3µM*	1.64µM*	10.1%	-3.8%
COc1ccc(CN2CCCC(C(=O)c3ccccc3SC)C2)cc1O (stereo not drawn)	-20.7%	-1.5%	i	-41.3%	8.5%	/	/	/	/	/
COc1cc(O)c2c(c1)/C=C/C[C@H](O)[C@H](O)C(=O)CCC[C@H](C)OC2=O	2µM*	/	i	-5.2%	/	1.9%	8.2µM*	-12.1%	7.31µM*	?
Oc1ccc2c3c1O[C@H]1[C@@H](O)C=C[C@H]4[C@@H](C2)NCC[C@@]341	/	/	?	/	/	52.8%[116 µM]	/	/	/	/
